IL2 activator – qHTS of IL-2 Activators; IL-2 activation reporter assay, cell-based qHTS; stimulated with anti-CD3/CD4/CD28 beads; in transgenic mouse T cells; activation, % (series mostly up to about 46 µM); 360,000 tested, 0.065% active; AID 652025, 2013; in the data active means activation above about 50%; inconclusive means mostly about 30% to 49%; further: 0% is about no effect
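Quantitative HTS in unstimulated transgenic mouse T cells, with memory T cells as non-tolerant control and PMA/ionomycin as tolerance-bypass control. Compound pretreatment lasted 60 minutes before 18 h bead stimulation; EGFP/DsRed fluorescence read.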
Epigenetic reg – Quantitative High-Throughput Screen for Regulators of Epigenetic Control; murine LDR cells, GFP reporter derepression, 30 h; Potency, µM (top dose mostly 53.9 µM), for inactives: top-dose GFP activation, usual class: activators; 280,000 tested, 0.2% active; AID 1865, 2009; further: potency means the concentration at half of the fitted maximal effect; % of control where 0% means no effect; nearly all actives have a fitted effect of over 60% in size
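Murine LDR cells bearing a silenced CMV-driven GFP reporter were exposed to compound for 30 h at 37 C. After PBS washes, GFP-positive cells (20-120 um objects) counted by laser-scanning microplate cytometry.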
MBNL1-CUG inh – qHTS Assay for Inhibitors of MBNL1-poly(CUG) RNA binding; 280,000 tested, 0.036% active; TR-FRET MBNL1-His/biotin-(CUG)12 binding, 665/545 ratio; Muscleblind-like protein 1 (Homo sapiens), Q9NR56; Potency, µM (doses to about 57.5 µM), without a hit: at the top dose activity change, negative = inhibition, usual class: inhibitors; active means well fitted inhibition curve with a large enough effect in the signal ratio, with a control signal flat, not every such curve was filed as active; inconclusive means small, poorly fitted or top-dose-only effect, or effect the other way, or a change in a side signal; inactive means no such curve, though single readings can be large or run the other way; the % refers to the signal ratio; further: potency means the concentration at half of the fitted maximal effect; on the % scale 0 is the no-effect control and ±100 the full control effect
Target sequence (Q9NR56 whole entry, looked up): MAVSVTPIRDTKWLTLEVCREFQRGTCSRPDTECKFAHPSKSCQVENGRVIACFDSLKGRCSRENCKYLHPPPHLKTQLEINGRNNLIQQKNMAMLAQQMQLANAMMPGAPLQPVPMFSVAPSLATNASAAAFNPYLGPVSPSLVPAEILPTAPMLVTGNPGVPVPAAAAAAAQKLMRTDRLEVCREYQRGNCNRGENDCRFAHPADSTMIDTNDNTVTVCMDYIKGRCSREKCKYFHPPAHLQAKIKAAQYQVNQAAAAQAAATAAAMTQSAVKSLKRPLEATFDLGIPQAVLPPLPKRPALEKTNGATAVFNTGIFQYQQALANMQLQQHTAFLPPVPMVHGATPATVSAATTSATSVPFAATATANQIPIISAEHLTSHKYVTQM
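MBNL1-His + Biotin-(CUG)12, cpd titration 92 nM–58 uM; Tb anti-His Ab 0.055 ng/ul, SA-XL665 5 nM (final); 60 min RT; ratiometric 665/545 nm, Ex 340 nm; normalized to buffer and full-complex controls.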
TRHR agonist – qHTS for Small Molecule Agonists and Allosteric Enhancers of Human TRH Receptor: Primary Screen for Agonists; Thyrotropin-releasing hormone receptor (Homo sapiens), P34981; TRHR cells, calcium flux fluo-8, FDSS agonist mode; activation, % at 2 µM; 360,000 tested, 0.18% active; in the data active means activation above about 30%; further: 0% is about no effect
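Steps: seed TRHR cells overnight; add fluo-8 no-wash Ca dye, RT 30 min–1.5 h; record 10 s baseline; pin-transfer compounds; monitor fluorescence 1 cycle/s for the agonist window. Calcium increases flag candidate agonists.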
TRHR PAM – qHTS for Small Molecule Agonists and Allosteric Enhancers of Human TRH Receptor: Primary Screen for Enhancers. TRHR cells, fluo-8 calcium fluorescence, EC20 TRH enhancement. 360,000 tested, 0.66% active. enhancement, % at 2 µM; in the data active means enhancement above about 30%; further: 0% is about no effect
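TRHR-expressing cells loaded with fluo-8 calcium dye were read kinetically (ex 480/em 530) during compound addition, then stimulated with an EC20 of TRH (10 nM final). Enhancement of the Gq-mediated intracellular calcium response was scored.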
CBFb RUNX1 block – qHTS Assay for Compounds Blocking the Interaction Between CBF-beta and RUNX1 for the Treatment of Acute Myeloid Leukemia. 230,000 tested, under 10 active. AID 1477, 2009. Potency, µM (doses to about 59.8 µM), inactives show top-dose activity, negative = inhibition, actives largely listed as inhibitors. Runt-related transcription factor 1 (Homo sapiens) + Core-binding factor subunit beta …. AlphaScreen CBFb-His/RUNX1-biotin binding, biochemical; further: % of control where 0% means no effect
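His-tagged CBF-beta and biotinylated RUNX1 (30 nM each) were premixed 20 min at room temperature, exposed to compound for 15 min, then given nickel-chelate and streptavidin AlphaScreen beads (50 ng each). After 90 min, AlphaScreen signal was read.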
* hit, by the source's call; ? = inconclusive; · = no result shown; ! = not confirmed by another sample; [ ] = dose if it differs, or a comment. Compounds with a hit are over-represented: about 0.88% of the library has one in this group of screens. Unless noted, the call rests on the fitted dose curve; in most records, active means well fitted curve in the direction sought with a large enough effect; inconclusive means small, poorly fitted or top-dose-only effect, or another doubt; inactive means no such curve, though single readings can be large; an effect the other way counts as inactive or inconclusive.

SMILES	IL2 activator	Epigenetic reg	MBNL1-CUG inh	TRHR agonist	TRHR PAM	CBFb RUNX1 block
O=C(O)c1ccc2nc(-c3cc4cccc(O)c4oc3=O)[nH]c2c1	·	-1%	·	0	9	·
CCCn1c(=O)c2sccc2n2c(CCCC(=O)NC3CCC(C)CC3)nnc12 (stereo unspecified)	·	-1%	·	0	37*	·
CCOn1c(=O)c(C)[n+]([O-])c2ccccc21	0	20µM*	?	1	-8	7%
Cc1ccc(Cc2nc3ccccc3nc2SCC(=O)NCc2ccccc2Cl)cc1	·	10%	·	1	0	·
COc1cccc(Cn2nc3c4cc(F)ccc4n(Cc4ccc(F)cc4)cc-3c2=O)c1	0	·	3%	-1	-1	·
COc1ccc(NC(=O)C(C)N(c2ccccc2)S(C)(=O)=O)cc1 (stereo unspecified)	·	-3%	·	-1	5	·
Oc1ccc(COC2CCN(Cc3ccccc3)C2)c2cccnc12 (stereo unspecified)	·	·	·	0	-2	·
Cc1cc2c(s1)c1cnn(Cc3ccc(F)c(Cl)c3)c(=O)c1n2C	·	·	·	0	0	·
COC(=O)c1cc2sccc2n1CC(=O)Nc1cc(Cl)ccc1OC	·	1%	·	1	0	·
CC(CCn1cccn1)NC(=O)c1cc(COc2ccc(F)cc2Cl)on1 (stereo unspecified)	-2	0%	-7%	1	-3	12%
O=S(=O)(NCCc1ccc(Cl)cc1)c1ccc(N2CCCCS2(=O)=O)cc1	·	-6%	·	0	4	·
O=C(CCS(=O)(=O)Cc1ccc(Cl)cc1)NCCCN1CCN(c2ccccc2F)CC1	0	-5%	1%	-1	33*	-1%
COc1ccc2nc(SCC(=O)Nc3ccc4sc(C)nc4c3)c(C#N)cc2c1	-1	3.5µM*	77%	4	-13	7%
CCCC(=O)Nc1ccccc1N1CCN(C(=O)C(C)C)CC1	-3	-5%	8%	-1	32*	1%
O=C(CC1Sc2ncnn2C1=O)Nc1ccccc1 (stereo unspecified)	-1	2%	10%	-1	30*	-1%
Cc1cc(C)cc(NC(=O)Cc2csc(COc3cccc(C)c3)n2)c1	·	-2%	·	0	38*	·
CN1CCC/C1=C/C=C1\SC(=S)NC1=O	0	1%	?	48*	10	-17%
CC[n+]1ccccc1/C=C/c1ccc(N(C)C)cc1	7	16µM*	?	5	1	-2%
COC(=O)c1ccc(Cn2nnc3c(=O)[nH]c(C4CCCN(S(=O)(=O)c5ccccc5Cl)C4)nc32)cc1 (stereo unspecified)	2	4%	-4%	1	30*!	·
Cc1ccc(-n2c(C)cc(/C=c3/sc4nc5ccccc5n4c3=O)c2C)cc1	2	-1%	2%	0	8	6%
COc1ccccc1NC(=O)c1cccc(S(=O)(=O)N2CCCCCC2)c1	·	-1%	·	0	-2	·
COc1ccccc1NC(=S)NCc1ccccn1	5	0%	·	0	0	-7%
O=C(N/N=C/c1ccc(Cl)cc1Cl)c1ccncc1	0	·	?	-2	6	·
O=C(Cn1c(SCc2ccccc2F)nc2cccnc21)Nc1ccc(F)c(Cl)c1	·	0%	·	1	36*	·
CC(C)Cn1c(-c2ccco2)n[nH]c1=S	0	-5%	4%	0	35*	-4%
SMILES	IL2 activator	Epigenetic reg	MBNL1-CUG inh	TRHR agonist	TRHR PAM	CBFb RUNX1 block
Cc1ccc(-c2noc(CN(C3CCCCC3)S(=O)(=O)c3ccc(C)cc3)n2)cc1	·	-1%	·	1	-10	·
Cc1cc[n+](CC(=O)c2cccc([N+](=O)[O-])c2)c2ccccc12	1	·	?	1	34*	·
O=C(NNC(=S)Nc1ccccc1)c1cccnc1	-2	·	-2%	0	41*	·
Cc1ccc(C(=O)Nc2cccc(N3C(=O)C4CCC(C)CC4C3=O)c2)cc1 (stereo unspecified)	0	·	3%	0	33*	·
CC(=O)c1c(C)[nH]c(C(=O)COC(=O)Cc2ccccc2F)c1C	0	·	·	·	·	·
Cc1cc(=O)c2c(O)c3c(O)cc(=O)c4c3c3c(cc(O)c1c23)C(C)(C)C=4O	·	16µM*	·	·	·	-9%
C/C(=N/NC(=O)C1CCCN1C(=O)c1ccc([N+](=O)[O-])cc1)c1ccc(Br)cc1 (stereo unspecified)	1	·	?	1	35*	·
CC(=O)c1cc(NC(=O)c2cccc(C(F)(F)F)c2)c(=O)oc1/C=C/N(C)C	58*	18%	4%	·	·	5%
CN1CCc2c(sc(NC(=O)CSc3ccccc3)c2-c2nc3ccccc3s2)C1	·	?	·	115*	-19	·
Cc1cc2c(s1)c1cnn(Cc3cccc(F)c3F)c(=O)c1n2C	·	·	·	0	-2	·
Cc1nc2c(c(=O)c3ccccc3n2C)c(=O)n1C1CCCCCC1	1	1%	-13%	33*	-6	-6%
CCOC(=O)C1CCN(S(=O)(=O)c2ccc(C)c(C)c2)CC1	2	0%	-13%	0	32*	7%
Cc1nc2ccccn2c1C(=O)NNS(=O)(=O)c1ccc(Cl)cc1	0	1%	-5%	-1	33*	11%
COCCNC(=O)CN(C(=O)CCC(=O)Nc1ccccn1)c1ccc(F)cc1	0	10%	-1%	0	33*	-2%
CN(C)c1nc(C#N)nc(N(C)C)n1	-2	-1%	5%	0	33*	-1%
C=CCN1C=CC(=CC=C(C#N)C#N)C=C1	23	-2%	?	46*	2	-7%
Cc1ccc(NC(=O)Cn2cc(S(=O)(=O)N3CCCC3)c(S(=O)(=O)N3CCCC3)c2)cc1F	·	9%	·	1	32*	·
CCOc1ccc(C2CC(=O)NC(NC(=O)c3ccc(C)cc3)=N2)cc1 (stereo unspecified)	·	0%	·	-1	35*	·
CC1CCN(C(=O)Cn2c(=O)n(CCCCCC(=O)NCc3ccccc3Cl)c(=O)c3sccc32)CC1	·	0%	·	0	-17	·
CCOc1ccc(C2c3c(oc4ccc(C)cc4c3=O)C(=O)N2c2nc(C)c(C)s2)cc1OC (stereo unspecified)	·	1%	·	1	-4	·

Screening data deposited in PubChem BioAssay by National Center for Advancing Translational Sciences (NCATS).
